Results taken from PubChem BioAssay AID799 (SRMLSC, 2007).
The campaign covered roughly 140,000 compounds. About 840 (0.6%) were called active. The full list was thinned out, with actives kept by preference. A number with no mark means an inactive call.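 Rule for the calls: active = viability gain under doxorubicin at or above a set limit, the compound median plus 3 SD (cut at about 4.7% in these data); inactive = the rest.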

Assay: H69AR viability gain despite doxorubicin, primary screen, MRP-1 activator project, H69AR cells, CellTiter-Glo (AID 799);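 note: MRP-1 overexpressing cells given doxorubicin 25 µM after compound pretreatment; 18-22 h compound pretreatment then 72 h with doxorubicin before readout; 0% = doxorubicin-only wells and 100% = vehicle-treated cells without doxorubicin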
Conditions: viability rescue, at 10 µM, active compounds read high

Question: Which viability increase does the source give for Cc1ccc(O)c(-c2cc(C(=O)NCc3ccccc3)[nH]n2)c1 here?
Answer: Its viability increase is -1.43%.

Question: For O=C(NCC(F)(F)F)Nc1nnc(C(F)(F)F)s1, which viability increase is on record?
Answer: The viability increase was 7.12% (active).

Question: With COc1cc(C(=O)Nc2cc(C(F)(F)F)ccc2N2CCOCC2)ccc1O as the compound, how does the viability increase read?
Answer: The viability increase was -4.55%.

Question: For CCC(=O)N1CCN=C1SCc1ccc(F)cc1, which viability increase is on record?
Answer: Its viability increase is 5.28% (active).

Question: With CCOc1ccc(Oc2nc(C)cc(OC)n2)nn1 as the compound, how does the viability increase read?
Answer: The viability increase was 0.08%.

Question: With Cc1ccc(C)c(NS(=O)(=O)c2ccc(OCC(=O)NCc3cccnc3)cc2)c1 as the compound, how does the viability increase read?
Answer: The viability increase was -4.52%.

Question: For Cc1ccc(C(=O)NC(C)c2ccccc2)cc1Br (stereo unspecified), which viability increase is on record?
Answer: The viability increase was 2.53%.

Question: For Cc1ccc(C(=O)COC(=O)CCCC(=O)NC2CCCCC2)cc1[N+](=O)[O-], which viability increase is on record?
Answer: Its viability increase is -1.8%.

Question: Which viability increase does the source give for Cc1cccc(C)c1NC(=O)CSc1ccc([N+](=O)[O-])cn1 here?
Answer: Its viability increase is -2.01%.

Question: Which viability increase does the source give for O=C(NCc1ccco1)C1CCCN(S(=O)(=O)c2ccccc2)C1 (stereo unspecified) here?
Answer: Its viability increase is 0.35%.

Question: Which viability increase does the source give for CC(=O)Cc1nsc(NC(=O)c2ccc(COc3ccc(C)cc3)o2)n1 here?
Answer: The viability increase was -0.06%.

Question: With CCc1ccc(NC2Nc3cc(C)nn3S2)cc1 (stereo unspecified) as the compound, how does the viability increase read?
Answer: Its viability increase is 1.66%.

Question: For Cc1ccc(CN2C(=O)N/C(=C/c3cc(C)n(-c4ccccn4)c3C)C2=O)cc1, which viability increase is on record?
Answer: Its viability increase is 2.22%.

Question: Which viability increase does the source give for CN(C)CCCNC(=S)NCc1ccc(Cl)cc1 here?
Answer: Its viability increase is -0.81%.

Question: For O=C(O)c1cccc(N=NN2CCCCCC2)c1, which viability increase is on record?
Answer: The viability increase was -1.92%.

Question: Which viability increase does the source give for CCCCCC(=O)Nc1ccc(S(=O)(=O)Nc2ccc(Cl)nn2)cc1 here?
Answer: Its viability increase is 6.79% (active).

Question: For COc1ccc(/C=C/C(=O)Nc2c(C)nn(C)c2C)cc1COc1ccc(Br)cc1, which viability increase is on record?
Answer: Its viability increase is 7.14% (active).

Question: For O=C(Nc1ccn(Cc2ccc(F)cc2)n1)c1ccncc1, which viability increase is on record?
Answer: Its viability increase is 1.75%.

Question: With COc1ccc(NS(=O)(=O)c2ccc(NC(=S)NC(=O)/C=C/c3ccc(C)cc3)cc2)nn1 as the compound, how does the viability increase read?
Answer: Its viability increase is -3.16%.

Question: For O=C1[C@@H]2C(Cc3ccc(O)cc3)NC3(C(=O)Nc4ccc(F)cc43)[C@@H]2C(=O)N1c1ccc(F)cc1 (stereo partly specified), which viability increase is on record?
Answer: Its viability increase is 5.18% (active).

Question: Which viability increase does the source give for CC(O)c1nc2ccccc2n1Cc1ccc([N+](=O)[O-])cc1 (stereo unspecified) here?
Answer: Its viability increase is -1.44%.

Question: With COC(=O)c1ccc(C(=O)Nc2cc(Cl)ccc2Cl)cc1NC(=O)c1ccccc1C as the compound, how does the viability increase read?
Answer: Its viability increase is -3.01%.

Question: With Cn1nccc1CNC(=O)c1ccnn1C as the compound, how does the viability increase read?
Answer: The viability increase was 10.8% (active).

Question: For O=C(NCc1ccccc1Cl)C1CCC(CNc2c(N3CCCCC3)c(=O)c2=O)CC1 (stereo unspecified), which viability increase is on record?
Answer: The viability increase was -1.61%.

Question: Which viability increase does the source give for CCOc1ccc(Br)cc1CSC(=N)N here?
Answer: Its viability increase is 0.81%.

Question: For O=C1NC(=Nc2ccc(Cl)cc2)SC1Cc1cccc(Cl)c1Cl (stereo unspecified), which viability increase is on record?
Answer: Its viability increase is 6.35% (active).

Question: Which viability increase does the source give for O=C1N/C(=C/c2cccn2-c2ccccc2)C(=O)N1c1cccc(Cl)c1 here?
Answer: The viability increase was -0.22%.

Question: With CCCc1c(C)nc2c(Br)cccc2c1Cl as the compound, how does the viability increase read?
Answer: The viability increase was 0.38%.

Question: Which viability increase does the source give for O=S(=O)(NCCSc1ccccn1)c1ccc(Cl)cc1 here?
Answer: Its viability increase is 0.85%.

Question: With CC(C)c1nnc(NC(=O)C2CCCN2S(=O)(=O)c2ccc(Cl)cc2)s1 (stereo unspecified) as the compound, how does the viability increase read?
Answer: The viability increase was -0.99%.

Question: Which viability increase does the source give for C/C(=N/NC(=S)Nc1ccccc1)c1ccc2c(c1)OCO2 here?
Answer: Its viability increase is 7.99% (active).

Question: With COc1cc(C(=S)NC2CCCCC2)ccc1O as the compound, how does the viability increase read?
Answer: Its viability increase is -2.71%.

Question: With O=C(c1ccco1)N1CCN=C1SCc1cccc(Cl)c1 as the compound, how does the viability increase read?
Answer: Its viability increase is 1.42%.

Question: Which viability increase does the source give for Cc1cccnc1NC(=O)CSc1nnc(COc2ccc(C(C)C)cc2)n1C here?
Answer: Its viability increase is 0.08%.

Question: Which viability increase does the source give for Cc1ccc(OCc2nnc(SC3CCc4ccccc4C3=O)n2C)cc1 (stereo unspecified) here?
Answer: The viability increase was 7.21% (active).

Question: Which viability increase does the source give for CCCOc1ccc(Cn2ccnc2)cc1[N+](=O)[O-] here?
Answer: Its viability increase is -1.18%.

Question: With Cc1ccc(C2C3=C(Nc4[nH]n(-c5ccccc5)c(=O)c42)c2ccccc2C3=O)cc1 (stereo unspecified) as the compound, how does the viability increase read?
Answer: The viability increase was -0.43%.

Question: For Cc1ccc(Oc2cc(NC(=O)CCCn3nc(C)c([N+](=O)[O-])c3C)cc([N+](=O)[O-])c2)cc1, which viability increase is on record?
Answer: Its viability increase is -2.6%.

Question: Which viability increase does the source give for CCn1nc(C)c(NC(=O)/C=C/c2ccc(OC)c(COc3ccc(Br)cc3)c2)c1C here?
Answer: The viability increase was 3.69%.

Question: Which viability increase does the source give for CC1CCN(C(=O)c2ccc(S(=O)(=O)Cc3cc(F)ccc3F)c([N+](=O)[O-])c2)CC1 here?
Answer: The viability increase was -4.87%.

Question: Which viability increase does the source give for Cc1cccc2cc(CN(Cc3cccs3)C(=S)NCc3ccco3)c(=O)[nH]c12 here?
Answer: Its viability increase is 5.98% (active).

Question: Which viability increase does the source give for CCc1nnc(NC(=O)CCC(=O)O)s1 here?
Answer: The viability increase was 0.72%.

Question: With COc1cccc(C2SCC(=O)N2c2cccc(C)c2)c1OC (stereo unspecified) as the compound, how does the viability increase read?
Answer: The viability increase was -1.69%.

Question: Which viability increase does the source give for COc1ccc(C)cc1NC(=O)CCC(=O)Nc1nnc(C(F)(F)F)s1 here?
Answer: The viability increase was 1.24%.

Question: Which viability increase does the source give for COc1ccc2nc(Nc3nc4ccc(NC(C)=O)cc4s3)sc2c1 here?
Answer: The viability increase was -4.94%.

Question: Which viability increase does the source give for Cn1cc(C(=O)NCc2ccccc2F)cn1 here?
Answer: Its viability increase is -0.72%.

Question: With COc1cccc(/C=N\NC(=O)C2=NNC(=O)C2C)c1O (stereo unspecified) as the compound, how does the viability increase read?
Answer: The viability increase was 8.24% (active).

Question: Which viability increase does the source give for CCOC(=O)NC(=O)CSc1nnc(SCCC(=O)O)s1 here?
Answer: The viability increase was 1.73%.

Question: Which viability increase does the source give for CC(=O)Nc1ccn(Cc2c(F)cccc2Cl)n1 here?
Answer: The viability increase was -1.03%.

Question: Which viability increase does the source give for COc1ccc2c(c1)C(SCC(=O)NCc1ccccc1)CC(C)(C)O2 (stereo unspecified) here?
Answer: The viability increase was -1.61%.

Question: For COc1nc(NCc2ccc(Cl)cc2)nc(OC)n1, which viability increase is on record?
Answer: The viability increase was 5.12% (active).

Question: Which viability increase does the source give for O=c1[nH]cnc2c1c(-c1ccccc1)cn2-c1ccc(F)cc1 here?
Answer: Its viability increase is -1.33%.

Question: With COc1cccc(/C(C)=N/Nc2ncc(Cl)cc2Cl)c1 as the compound, how does the viability increase read?
Answer: Its viability increase is -1%.

Question: Which viability increase does the source give for O=S(=O)(Nc1ccc(Oc2ncccn2)c(Cl)c1)c1ccc(F)cc1 here?
Answer: The viability increase was -2.28%.

Question: Which viability increase does the source give for O=C(Nc1ccccc1)c1ccc2c(c1)OCO2 here?
Answer: The viability increase was -0.11%.

Question: Which viability increase does the source give for COc1ccc(-c2csc(NC(=O)CCCc3cccs3)n2)cc1 here?
Answer: Its viability increase is 3.87%.

Question: Which viability increase does the source give for COCc1c(C(=O)N/N=C/C2CC=CCC2)nnn1-c1nonc1N (stereo unspecified) here?
Answer: Its viability increase is -1.34%.

Question: For CCC1(C)Cc2c(sc3[nH]c(=S)n(Cc4ccccc4)c(=O)c23)CO1 (stereo unspecified), which viability increase is on record?
Answer: Its viability increase is -3.87%.

Question: With N#CC1(NC(=O)COc2ccc3oc4ccccc4c3c2)CCCCC1 as the compound, how does the viability increase read?
Answer: Its viability increase is 0%.

Question: For CCOC(=O)C(NC(=O)CC(C)C)(Nc1sc2c(c1C(N)=O)CCCC2)C(F)(F)F (stereo unspecified), which viability increase is on record?
Answer: The viability increase was -2.1%.

Question: Which viability increase does the source give for COc1ccc(/C=C/C(=O)Nc2ccc3c(c2)OCCO3)cc1OC here?
Answer: Its viability increase is -2.17%.
